Shown are actives, neighbours in structure and some others; about 32% of the full set was active somewhere.
PostGolgi ctrl = growth inhibition of yeast control strain, primary screen, counter-screen for post-Golgi transport modulator project. efflux-deficient yeast background strain, growth absorbance A615, 16 h. inhibition, % at 10 µM. 98,000 compounds, 5% hits. AID 738, 2007
CYP2C19 activ = human CYP2C19 activators, primary screen, biochemical, luminescence | recombinant CYP2C19, luciferin-H EGE luminescence; active compounds read high; 0 = fully inhibited enzyme, 1 = untreated enzyme | activation factor at 5 µM | 96,000 tested, under 10 active;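 active = activation factor of at least 2 at 5 µM in the primary screen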
PostGolgi yeast = phenotypic screen on post-Golgi transport, primary screen; inhibition, % at 10 µM; 98,000 compounds, 0.9% hits; post-Golgi transport phenotypic cell assay;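 note: yeast cells grown in 1536-well plates; yeast grown about 18 h at 30C before absorbance read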
CYP2C9 inh = blockers of cytochrome P450 2C9 activity – biochemical, luminescence, ADME assay, primary screen. CYP2C9 Supersomes, luciferin-H conversion. AID 777, 2007. 96,000 compounds, 20% hits. inhibition, % at 5 µM. P11712;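 active = blocking of liver enzyme CYP2C9 beyond about 50% at 5 µM, limit read from the data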
Target sequence (P11712 whole entry, looked up): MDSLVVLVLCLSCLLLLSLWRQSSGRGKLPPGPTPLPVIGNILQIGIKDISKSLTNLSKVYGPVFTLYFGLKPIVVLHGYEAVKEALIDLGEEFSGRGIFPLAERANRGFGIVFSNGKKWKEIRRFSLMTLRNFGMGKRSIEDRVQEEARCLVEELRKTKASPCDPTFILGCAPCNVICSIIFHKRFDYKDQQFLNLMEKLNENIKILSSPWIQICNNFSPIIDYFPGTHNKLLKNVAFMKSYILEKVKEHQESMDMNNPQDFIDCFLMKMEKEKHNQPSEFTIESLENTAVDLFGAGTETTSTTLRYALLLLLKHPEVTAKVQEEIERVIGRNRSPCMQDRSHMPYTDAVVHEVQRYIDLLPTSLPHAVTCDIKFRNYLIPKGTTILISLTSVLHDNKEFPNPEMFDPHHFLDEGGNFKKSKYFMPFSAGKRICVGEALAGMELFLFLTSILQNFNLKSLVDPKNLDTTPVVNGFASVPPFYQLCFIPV
CYP2C9 activ = human CYP2C9 activators, primary screen, biochemical, luminescence; Cytochrome P450 2C9 (Homo sapiens), P11712; recombinant CYP2C9, luciferin-H conversion; active compounds read high; factor 1 = untreated enzyme, 0 = blocked; activation factor at 5 µM; 96,000 compounds, 1.4% hits;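 active = activation factor of 2 or more for CYP2C9 at a 5 µM dose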
CYP2C19 inhib = blockers of cytochrome P450 2C19 activity – biochemical, luminescence, ADME assay, primary screen; CYP2C19 Supersomes, luciferin-H EGE luminescence, 30 min; 96,000 compounds, 21% hits; P33261; inhibition, % at 5 µM; AID 778, 2007;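 active = CYP2C19 inhibition above a set limit at 5 µM in the primary screen, cut at about 50% in these data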
Large screens that a line does not name were inactive. Cut-off read from the data, not from the text of the source, unless noted: active = inhibition above about 30%; inactive = the rest.

CCCC(CCC(=O)Nc1ccc(S(N)(=O)=O)cc1)C(=O)O (stereo not given)	none
Cc1cccc(C)c1NC(=O)Cn1nnc(-c2ccc(N3CCOCC3)cc2)n1	none
CC12CCCCC1(O)[N+](=O)C1=C(CCCC1)N2[O-] (stereo not given)	none
CCNc1oc(COc2ccccc2F)nc1C#N	CYP2C19 inhib 96
COc1cccc(OCc2nc3c4cnn(-c5ccccc5)c4ncn3n2)c1	CYP2C19 inhib 53.2
CCCOc1ccc(N2C(=O)CC(N3CCC(C(=O)OCC)CC3)C2=O)cc1 (stereo not given)	none
Cc1nnc(SCC(=O)Nc2ncc(Cl)cc2Cl)n1Cc1ccccc1	none
CCn1c(SCc2cccc(C(=O)O)c2)nnc1-c1ccccc1	none
Cc1cc(NC(=O)CCC(=O)N(c2ccccc2)C(C(=O)NCC2CCCO2)c2cccnc2)no1 (stereo not given)	none
COC(=O)c1sc(NC(=O)C2CCCCC2C(=O)O)c(C(=O)OC)c1C (stereo not given)	CYP2C9 inh 93
Cc1cc(Cl)ccc1OCCCC(=O)N1CCCCC1	CYP2C19 inhib 97
COC(=O)C1CCN(C(=O)COc2ccc(Cl)cc2)CC1	CYP2C19 inhib 86
c1ccc(-c2nn3c(-c4ccco4)nnc3s2)nc1	none
Cc1ccc2cc(C(c3nnnn3C3CCCC3)N(Cc3ccccc3)Cc3ccco3)c(=O)[nH]c2c1 (stereo not given)	none
COc1ccc2sc(NC(=O)CC(C)C)nc2c1	CYP2C9 inh 65.9, CYP2C19 inhib 57.7
COc1ccc(C)cc1N(CC(=O)Nc1cccc(N(C)S(C)(=O)=O)c1)S(C)(=O)=O	PostGolgi ctrl 37
COc1ccc(-c2nc3n(n2)C(=O)CC(c2ccco2)S3)cc1 (stereo not given)	PostGolgi ctrl 41 (no result: CYP2C19 activ, CYP2C9 inh, CYP2C9 activ, CYP2C19 inhib)
Cc1ccc(-c2nn(C)c(=O)c3ccccc23)cc1S(=O)(=O)N1CCCC1	CYP2C9 inh 63, CYP2C19 inhib 51
CCOC(=O)c1sc(C)c2c(=O)n(CCCN3CCOCC3)cnc12	none
CCCN(Cc1ccccc1)C(=O)Nc1ccc2c(c1)nnn2C	none
COC(=O)c1ccccc1NC(=O)C1CC(=O)N(c2ccc(C)c(C)c2)C1 (stereo not given)	none
CCn1c(CSc2nc3ccccc3s2)nnc1SCC(=O)c1ccc2c(c1)OCCO2	none (no result: CYP2C19 activ, CYP2C9 inh, CYP2C9 activ, CYP2C19 inhib)
COc1ccc(CCNC(=O)C2CCN(S(=O)(=O)N3CCCCCC3)CC2)cc1OC	none
Cc1ccc(NC(=O)CSCc2c(C)noc2C)cc1C	CYP2C19 inhib 93.7
CCCOc1ccccc1C1C(C(=O)OC)=CN(C(C)C)C=C1C(=O)OC	CYP2C9 inh 87.2, CYP2C19 inhib 88.8
Cc1cc(C)c(NC2=CC(=O)CC(C)(C)C2)c(C#N)c1	none
O=C(c1ccco1)N1CCC(c2nc(-c3ccc(F)cc3)no2)CC1	none
Cc1c(Br)cc(C(=O)NCCCN2CCOCC2)c(C)c1C	none
O=C(CSc1nc2ccccc2[nH]1)Nc1ccccc1N1CCOCC1	CYP2C9 inh 78.8, CYP2C19 inhib 98.3
N#C/C(=N\Nc1ccccc1Cl)C(=O)c1ccccc1	PostGolgi ctrl 48.2
CCc1ccc(C(=O)N2CCCC2)s1	none
COC(=O)c1ccc(Cn2cnc3c(cnn3-c3ccc(F)cc3)c2=O)o1	CYP2C9 inh 50.4
NC(=O)CSc1nc2scc(-c3ccco3)c2c(=O)n1-c1ccccc1	none
CC(=O)C(Sc1nc(N2CCOCC2)nc(N2CCOCC2)n1)C(=O)Nc1ccccc1 (stereo not given)	CYP2C9 inh 55.3
CSc1oc(-c2ccco2)nc1S(=O)(=O)c1ccc(F)cc1	none (no result: CYP2C19 activ, CYP2C9 inh, CYP2C9 activ, CYP2C19 inhib)
CC(C)NC(=O)Cn1cc(C#N)c2cc(Br)ccc21	CYP2C19 inhib 73
COCCCNC(=O)CN(c1cc(OC)ccc1OC)S(=O)(=O)c1ccccc1	CYP2C9 inh 59.3, CYP2C19 inhib 56.1
c1ccc(Oc2cccc(OCCCn3cncn3)c2)cc1	CYP2C9 inh 93.7, CYP2C19 inhib 99.5
O=C(NCC1CCCO1)Nc1ccccc1 (stereo not given)	none
Cc1cc(-c2nnc3n2CCCCC3)c(C)n1-c1ccccc1	CYP2C9 inh 51
O=C1CCc2cc(S(=O)(=O)N3CCC(C(=O)Nc4nccs4)CC3)ccc2N1	none
CCn1c(SC)nnc1-c1sc2cc(Cl)ccc2c1Cl	PostGolgi ctrl 69.8
Cc1ccc(C(=O)NCCSC(C)(C)C)cc1	CYP2C19 inhib 68
COCCn1c(SCC(=O)Nc2ncc(C)s2)nc2sc3c(c2c1=O)CCC3	CYP2C9 inh 51.9
Cc1cc(N2CCCCC2)nc2ccc(NC(=O)c3ccc(Br)o3)cc12	CYP2C9 inh 81.4, CYP2C19 inhib 94.1
COc1ccc(-c2nnc(CSc3ncnc4sc5c(c34)CCC5)o2)cc1OC	CYP2C9 inh 53.1 (no result: PostGolgi ctrl, PostGolgi yeast)
CCOC(=O)C1=C(C)Nc2ncnn2C1c1c[nH]c2ccccc12 (stereo not given)	CYP2C9 inh 59.2, CYP2C19 inhib 81.8
CCOC(=O)C1=C(C)Nc2ncnn2C1c1ccc(N(C)C)cc1 (stereo not given)	none
NC(=O)C1(N2CCCCC2)CCN(S(=O)(=O)c2cc(Cl)ccc2Cl)CC1	CYP2C9 activ 2.7, CYP2C19 inhib 90
CCOC(=O)c1ccc(-n2c(N)c(C(=O)NCC3CCCO3)sc2=S)cc1 (stereo not given)	CYP2C9 inh 83
COc1ccccc1-c1nnc(Sc2nc([N+](=O)[O-])nn2C)o1	none
CCC(=O)Nc1ccc(S(=O)(=O)NCCc2ccccc2)cc1	CYP2C19 inhib 75.3
CCOC(=O)CC(C#N)c1cn(C)c2ccccc12 (stereo not given)	CYP2C9 activ 3.5, CYP2C19 inhib 88
COc1ccc(N(CC(=O)Nc2ccc(C)cn2)S(=O)(=O)c2c(C)noc2C)cc1	CYP2C9 inh 70.1, CYP2C19 inhib 72.7
CCC(CC)C(=O)Nc1cccc(C(=O)NCc2ccco2)c1	PostGolgi ctrl 42
COC(=O)C1=C(N)Oc2cc(C)n(Cc3cccnc3)c(=O)c2C1c1ccc(OC)c(OC)c1 (stereo not given)	none
Cc1cc2nc(SCCN3CCCC3)[nH]c2cc1C	none
CCOc1cc(C(=O)Nc2ccon2)cc(OCC)c1OCC	none
CC1Cc2nc(SCC(N)=O)n(C)c(=O)c2S1 (stereo not given)	none
Cc1cc2n(n1)C(c1ccsc1)Nc1ccccc1-2 (stereo not given)	CYP2C9 inh 56, CYP2C19 inhib 61
CCOC(=O)N1CCC(N2C(=O)c3ccccc3C2Nc2ccc(C)cc2)CC1 (stereo not given)	none
COc1ccc(OC)c(C2C(C(=O)c3cccs3)=C(O)C(=O)N2c2cc(C)on2)c1 (stereo not given)	none
COCC(C)OC(=O)C(C#N)c1nc2ccccc2nc1N1CCN(Cc2ccccc2)CC1 (stereo not given)	CYP2C9 inh 90, CYP2C19 inhib 74
CCOc1ccc2nc(SCc3ccccc3C#N)sc2c1	CYP2C9 activ 2.5, CYP2C19 inhib 51
COc1ccc(CCNC(=O)c2ccc(=O)[nH]n2)cc1OC	none

Screening results from PubChem.
